{
  "source": "ChEMBL document CHEMBL4296182",
  "about": "“CO-ADD screening of NIH NCI Diversity Set V”",
  "note": "Entries with a potency or affinity are not part of this list.",
  "data": [
    {"system": "Cryptococcus neoformans", "conditions": "Concentration 20 uM; ASSAY_TEST Inhibition of Fungal Growth; detection method Resazurin; Absorption (OD600-OD570); plate type 384well; NBS; CORNING #3640", "units": {"Inhibition": "%"}, "values": [
      {"smiles": "Oc1ncnc(CN2CCCCC2)c1O", "Inhibition": -11.85},
      {"smiles": "CCOC(=O)Cc1cc(O)c2cc(C)ccc2n1", "Inhibition": -11.29},
      {"smiles": "Sc1nc2c[nH]c(S)nc-2n1", "Inhibition": -7.36},
      {"smiles": "O=C(O)c1ccc(N2CCCCC2)cc1O", "Inhibition": -11.23},
      {"smiles": "NC(CC(=O)Nc1cc(C(F)(F)F)ccc1Cl)=NO", "Inhibition": -11.78},
      {"smiles": "Cc1c(O)ccc2c(O)c(NC(=O)c3ccc4c(c3)CCC(C)(C)O4)c(=O)oc12", "note": "[CYCLONOVOBIOCIC ACID]", "Inhibition": -3.84},
      {"smiles": "CS(=O)(=O)O.Cc1cc2c(cc1[N+](=O)[O-])NC(CNC(C)C)CC2", "note": "(centres undefined)", "Inhibition": -5.85},
      {"smiles": "O=C(O)CSc1ccc(NC(=O)Nc2ccccc2F)cc1", "Inhibition": -6.03},
      {"smiles": "O=C(O)c1ccccc1-n1c2ccccc2c2ccccc21", "Inhibition": -5.74},
      {"smiles": "C#CCNc1ccc(C(=O)OCC)cc1", "Inhibition": -3.8},
      {"smiles": "CCOC(=O)N1C/C(=C\\c2ccccc2)C(=O)/C(=C/c2ccccc2)C1", "Inhibition": -7.05},
      {"smiles": "CC(C)(C)NC1=NCCNC(c2ccccc2)=C1.CS(=O)(=O)O", "Inhibition": -14.32},
      {"smiles": "Nc1ccccc1C(=O)Nc1ccc(Cl)cc1Cl", "Inhibition": -17.52},
      {"smiles": "CN(c1cccnc1)c1[nH]cnc2nncc1-2", "Inhibition": -5.56},
      {"smiles": "O=C(c1ccccc1)c1ccccc1C(=O)c1ccccc1", "Inhibition": -5.73},
      {"smiles": "c1ccc(-n2nnnc2-c2cccc3ccccc23)cc1", "Inhibition": -9.54},
      {"smiles": "CN1N=C/C(=C/NC(N)=O)C1=O", "Inhibition": -3.93},
      {"smiles": "CCCCC(=O)N1CCCC(C)C1", "note": "(centres undefined)", "Inhibition": -4.37},
      {"smiles": "CN(C)S(=O)(=O)Nc1ccccn1", "Inhibition": -3.86},
      {"smiles": "Nc1ncnc2c1ncn2C1C=C(CO)C(O)C1O", "note": "(centres undefined)", "Inhibition": -6.12},
      {"smiles": "Cc1cc(OCCCCOc2ccc(C#N)cc2)ccc1[N+](=O)[O-]", "Inhibition": -12.2},
      {"smiles": "CC1=CC(C)(C(Cl)(Cl)Cl)C(C)=C/C1=N/O", "note": "(centres undefined)", "Inhibition": -11.97},
      {"smiles": "CCOC(=O)c1c(C)nc(C)c(C(=O)OCC)c1-c1ccc(OC)cc1", "Inhibition": 19.28},
      {"smiles": "CCOC(=O)C(=O)Cc1cccnn1", "Inhibition": -1.54},
      {"smiles": "COc1ccc([N+](=O)[O-])cc1NS(=O)(=O)c1ccc(C)cc1", "Inhibition": -6.48},
      {"smiles": "CC(=O)Oc1ccc(OC(C)=O)c2c1CC1(C)OC1(C)C2", "note": "(centres undefined)", "Inhibition": -11.66},
      {"smiles": "CCOc1ccc(Nc2c3ccccc3nc3ccccc23)cc1", "Inhibition": -2.93},
      {"smiles": "CS/C(=C\\c1ccc(C(=O)c2ccc(C)cc2)n1C)[S+](C)[O-]", "note": "(centres undefined)", "Inhibition": 1.32},
      {"smiles": "COC(=O)C1=C(C)NC(C)=C(C(=O)OC)C(N2C(=O)CCC2=O)C1", "note": "(centres undefined)", "Inhibition": -2.75},
      {"smiles": "Cc1ccc(S(=O)(=O)CCOC(=O)CNC(=O)OCc2ccccc2)cc1", "Inhibition": -8.5},
      {"smiles": "CC(=O)Nc1cccc(NC(C)=O)n1", "Inhibition": -1.6},
      {"smiles": "Nc1nc(SCc2ccccn2)c2ncn(C3OC(CO)C(O)C3O)c2n1", "note": "(centres undefined)", "Inhibition": -4.63},
      {"smiles": "Cn1ncc2c(Nc3cccc(Cl)c3)nc(Nc3cccc(Cl)c3)nc21", "Inhibition": -11.25},
      {"smiles": "Oc1ccc(Nc2ccnc3cc(Cl)ccc23)cc1", "Inhibition": -3.23},
      {"smiles": "CN(C)c1ncnc2c1ncn2-c1ccccc1", "Inhibition": -5.49},
      {"smiles": "Cc1nc([N+](=O)[O-])cn1-c1nc2ccccn2c1[N+](=O)[O-]", "Inhibition": -6.88},
      {"smiles": "Oc1ccc(/C=C\\c2cnccn2)cc1", "Inhibition": -11.21},
      {"smiles": "O=C(O)C(Cc1ccccc1N(CCO)CCO)N1C(=O)c2ccccc2C1=O", "note": "(centres undefined)", "Inhibition": -6.78},
      {"smiles": "Nc1ncncc1-c1ccc2ccccc2c1", "Inhibition": -7.84}
    ]}
  ]
}
